Source: PubChem BioAssay
Calls of active or inactive are those of the source.

Experiments:
[1] = optical density shifts of acrAB sulA E. coli – strain DRC41, OD650, 48 h, E. coli filamentation inducer project, primary screen (AID 1152); conditions: higher = more signal, called active from +8 up or from −8 down;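 note: E. coli MC1000 strain DRC41 lacking acrAB efflux pump and sulA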
[2] = probe aLefty1 binding on compound microarray – biochemical, small-molecule microarray, 635/667 nm fluorescence, primary screen (AID 1153); conditions: higher = more signal;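 note: score merges spot fluorescence with signal-to-noise ratio from the scanned slide images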
[3] = plasmodial surface anion channel blockers, osmotic lysis – cell-based, P. falciparum Indochina, OD700, 1 h, primary screen (AID 1154); conditions: P. falciparum Indochina infected RBC osmotic lysis, higher = more signal, called active from +8 up or from −8 down
[4] = plasmodial surface anion channel blockers, osmotic lysis – cell-based, P. falciparum Indochina, OD700, 2 h, primary screen (AID 1155);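 note: lysis reports solute entry through the parasite surface anion channel PSAC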; conditions: P. falciparum Indochina infected erythrocytes, higher = more signal, called active from +8 up or from −8 down
[5] = changes in parasitized red cell lysis, either direction – P. falciparum Indochina, OD700, 3 h, PSAC antagonist project, primary screen (AID 1156); conditions: P. falciparum-infected erythrocytes, osmotic lysis, higher = more signal, called active from +8 up or from −8 down
[6] = plasmodial surface anion channel blockers, osmotic lysis – cell-based, P. falciparum Indochina, OD700, 18 h, primary screen (AID 1157); conditions: P. falciparum Indochina infected erythrocytes, osmotic lysis OD700, 18 h; higher = more signal, called active from +8 up or from −8 down
[7] = S6 kinase pathway phospho-S6 level changes – cell-based, A549, cytoblot, luminescence, serum-stimulated, primary screen (AID 1158); conditions: 5 h, higher = more signal;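 note: serum-stimulated A549 lung adenocarcinoma cells; signal is phosphorylated S6 detected by cytoblot immunostaining with HRP secondary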
[8] = target: NADPH oxidase 2 (Homo sapiens) (UniProt P04839); assay: compounds shifting NOX2 Amplex Red fluorescence – cell-based, HEK293-NOX2, PMA-stimulated, NOX inhibitor project, primary screen (AID 1159); conditions: 45 min, higher = more signal, called active from +8 up or from −8 down; note: test concentration not given here
[9] = target: NADPH oxidase 4 (Homo sapiens) (UniProt Q9NPH5); assay: compounds shifting NOX4 Amplex Red fluorescence – cell-based, HEK293-NOX4, tetracycline-induced, NOX inhibitor project, primary screen (AID 1160); conditions: HEK293-NOX4, Amplex Red H2O2 fluorescence, 45 min; higher = more signal, called active from +8 up or from −8 down
[10] = target: NADPH oxidase 5 (Homo sapiens) (UniProt Q96PH1); assay: compounds shifting NOX5 Amplex Red fluorescence – cell-based, HEK293-NOX5, NOX inhibitor project, primary screen (AID 1161); conditions: HEK293-NOX5, ionomycin, 45 min, higher = more signal
Sequence of NADPH oxidase 5 (Homo sapiens) (Q96PH1 whole entry, looked up): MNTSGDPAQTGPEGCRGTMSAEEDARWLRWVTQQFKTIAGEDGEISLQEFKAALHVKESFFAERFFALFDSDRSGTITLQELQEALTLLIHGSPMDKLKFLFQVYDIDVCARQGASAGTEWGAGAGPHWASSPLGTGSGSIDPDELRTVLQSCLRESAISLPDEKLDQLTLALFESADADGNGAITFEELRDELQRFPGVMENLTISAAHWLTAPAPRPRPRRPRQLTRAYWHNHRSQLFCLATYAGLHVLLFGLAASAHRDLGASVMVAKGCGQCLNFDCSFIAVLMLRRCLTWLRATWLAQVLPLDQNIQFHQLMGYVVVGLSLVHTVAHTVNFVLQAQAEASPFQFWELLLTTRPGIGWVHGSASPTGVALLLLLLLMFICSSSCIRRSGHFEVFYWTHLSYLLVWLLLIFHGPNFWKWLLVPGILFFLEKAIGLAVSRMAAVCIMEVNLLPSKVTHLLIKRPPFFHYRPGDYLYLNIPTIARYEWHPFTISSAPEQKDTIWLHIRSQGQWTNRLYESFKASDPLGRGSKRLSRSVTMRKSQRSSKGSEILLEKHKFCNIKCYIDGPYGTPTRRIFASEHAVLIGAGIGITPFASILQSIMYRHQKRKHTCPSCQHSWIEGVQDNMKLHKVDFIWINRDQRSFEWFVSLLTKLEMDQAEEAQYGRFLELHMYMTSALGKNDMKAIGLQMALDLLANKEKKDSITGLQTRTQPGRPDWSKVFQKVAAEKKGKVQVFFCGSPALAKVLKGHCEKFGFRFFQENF

Sequence of NADPH oxidase 2 (Homo sapiens) (P04839 whole entry, looked up): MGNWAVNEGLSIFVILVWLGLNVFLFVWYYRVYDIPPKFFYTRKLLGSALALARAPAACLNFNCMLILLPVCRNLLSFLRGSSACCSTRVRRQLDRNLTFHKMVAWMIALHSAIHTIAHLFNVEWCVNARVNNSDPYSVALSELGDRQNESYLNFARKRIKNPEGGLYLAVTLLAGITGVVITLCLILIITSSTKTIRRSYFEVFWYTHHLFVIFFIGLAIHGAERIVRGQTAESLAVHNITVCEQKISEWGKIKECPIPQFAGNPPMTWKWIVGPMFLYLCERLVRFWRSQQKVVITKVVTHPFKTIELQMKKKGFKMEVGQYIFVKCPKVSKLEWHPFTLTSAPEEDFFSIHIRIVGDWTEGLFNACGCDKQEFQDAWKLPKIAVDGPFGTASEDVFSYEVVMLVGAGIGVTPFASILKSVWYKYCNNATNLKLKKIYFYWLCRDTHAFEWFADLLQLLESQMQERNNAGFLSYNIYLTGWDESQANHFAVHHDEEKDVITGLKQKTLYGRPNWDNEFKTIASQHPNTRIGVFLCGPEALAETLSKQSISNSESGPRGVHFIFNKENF
Sequence of NADPH oxidase 4 (Homo sapiens) (Q9NPH5 whole entry, looked up): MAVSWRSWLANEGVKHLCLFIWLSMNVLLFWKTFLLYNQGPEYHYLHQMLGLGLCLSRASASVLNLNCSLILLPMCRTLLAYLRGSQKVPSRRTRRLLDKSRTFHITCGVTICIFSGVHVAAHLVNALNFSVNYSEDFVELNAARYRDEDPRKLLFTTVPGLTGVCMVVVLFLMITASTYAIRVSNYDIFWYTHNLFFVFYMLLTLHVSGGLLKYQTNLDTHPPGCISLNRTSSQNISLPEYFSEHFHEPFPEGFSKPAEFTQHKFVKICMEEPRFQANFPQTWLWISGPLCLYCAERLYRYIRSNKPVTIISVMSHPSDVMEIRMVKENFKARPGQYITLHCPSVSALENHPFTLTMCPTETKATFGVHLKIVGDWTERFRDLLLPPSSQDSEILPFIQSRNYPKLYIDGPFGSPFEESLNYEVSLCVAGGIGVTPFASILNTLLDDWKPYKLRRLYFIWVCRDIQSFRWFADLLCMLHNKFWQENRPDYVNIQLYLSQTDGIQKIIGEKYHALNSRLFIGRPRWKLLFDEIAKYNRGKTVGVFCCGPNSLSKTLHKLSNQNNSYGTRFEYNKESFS

| Structure (SMILES) | z-score [1] | composite z-score [2] | z-score [3] | z-score [4] | z-score [5] | z-score [6] | z-score [7] | z-score [8] | z-score [9] | z-score [10] |
| --- | --- | --- | --- | --- | --- | --- | --- | --- | --- | --- |
| CC(=O)NCCCC[C@@H]1NC(=O)[C@@H]2C[C@H](C(=O)NCCCCCN)[C@H](c3cccc(OCCO)c3)N2C1=O | 2.26 (inactive) | -0.22 | 2.03 (inactive) | -0.543 (inactive) | 1.98 (inactive) | -1.27 (inactive) | 4.55 | 1.14 (inactive) | 1.06 (inactive) | 1.74 |
| N#Cc1ccc(NN2C(C(O)c3ccc(Br)cc3)C=CC3C(=O)N(c4ccccc4)C(=O)C32)cc1 (stereo not given) | -0.922 (inactive) | 0.57 | 14.8 (active) | 2.9 (inactive) | 0.419 (inactive) | -0.348 (inactive) | 0.717 | -2.6 (inactive) | -4.29 (inactive) | -3.45 |
| O[C@@H](Cc1ccccc1)[C@@H](/C=C/C1CC1)N(CC#Cc1ccccc1)Cc1ccccc1Br | 0.241 (inactive) | 0.187 | 2.05 (inactive) | 1.37 (inactive) | 0.108 (inactive) | 0.475 (inactive) | 0.131 | -0.612 (inactive) | 0.221 (inactive) | -0.586 |
| CCCCC(CC)C(O)C1C=CC2C(=O)N(c3ccccc3)C(=O)C2N1Nc1ccc(C#N)cc1 (stereo not given) | 0.344 (inactive) | 0.834 | 9.85 (active) | 2.68 (inactive) | 1.89 (inactive) | 1.54 (inactive) | -0.423 | 0.414 (inactive) | -2.2 (inactive) | -1.91 |
| CCOC(=O)C[C@H]1[C@H](OC(=O)c2ccc(C(=O)c3ccccc3)cc2)[C@@H](NC(=O)C2CCCCC2)c2cc(OCCCO)ccc2N1C(=O)c1ccc2ccccc2n1 | 1.94 (inactive) | 0.596 | 3.11 (inactive) | 0.347 (inactive) | -0.238 (inactive) | 0.0872 (inactive) | 0.0955 | -1.62 (inactive) | 0.402 (inactive) | 0.124 |
| C=CCC(OC(C)=O)[C@@H]1[C@@H](N(Cc2ccc(-c3ccccc3)cc2)C(=O)c2ccc(-c3ccccc3)cc2)c2cc(OCCCO)ccc2N1C(=O)c1ccc2ccccc2c1 (stereo not given in full) | -0.75 (inactive) | 0.445 | 0.225 (inactive) | -0.135 (inactive) | -0.503 (inactive) | -0.0602 (inactive) | 0.6 | 0.707 (inactive) | 0.987 (inactive) | 0.99 |
| CCOC(=O)C[C@H]1[C@H](OC(=O)c2cc3ccccc3oc2=O)[C@@H](NC(=O)CC(C)C)c2cc(OCCCO)ccc2N1C(=O)c1ccc2ccccc2n1 | -0.618 (inactive) | -0.0061 | 9.02 (active) | 1.25 (inactive) | 0.609 (inactive) | 0.647 (inactive) | -0.679 | 1.01 (inactive) | 1.23 (inactive) | 0.7 |
| CCOC(=O)C[C@H]1[C@H](OC(=O)c2cc3ccccc3oc2=O)[C@@H](NC(=O)c2ccccc2)c2cc(OCCCO)ccc2N1C(=O)c1ccccc1 | 0.0768 (inactive) | 0.158 | 0.609 (inactive) | -1.44 (inactive) | -0.35 (inactive) | -2.88 (inactive) | 0.312 | -0.423 (inactive) | -1.07 (inactive) | -0.713 |
| COc1cc2c(cc1O)C(C1CC1)N(Cc1cccc(OC(F)(F)F)c1)CC2 (stereo not given) | -0.933 (inactive) | -0.105 | 2.92 (inactive) | 0.325 (inactive) | -0.222 (inactive) | 0.032 (inactive) | -0.759 | -5.01 (inactive) | -2.98 (inactive) | -4.25 |
| COc1ccc(C(=O)Nc2ccc(CN3C(=O)[C@]4(O[C@H](CC(=O)N5Cc6ccccc6C[C@H]5CO)[C@@H]([Si](C)(C)c5ccc(OC)cc5)[C@@H]4C)c4ccccc43)cc2)cc1 | -0.298 (inactive) | 0.0004 | 3.15 (inactive) | 1.5 (inactive) | 1.15 (inactive) | 0.941 (inactive) | 0.383 | 0.545 (inactive) | -0.307 (inactive) | 2.12 |
| CCCCCCc1nc(Cc2cc(OC)c(OC)c(OC)c2)cc2c1[Si](C(C)C)(C(C)C)OC2 | -0.56 (inactive) | -0.131 | 0.88 (inactive) | -0.221 (inactive) | 0.908 (inactive) | -0.718 (inactive) | 0.552 | -4.01 (inactive) | -1.88 (inactive) | -5.31 |
| COCCOC(=O)N1C(=O)[C@@]2(c3cc(C#CCNC(N)=O)ccc31)[C@H](C(N)=O)[C@H]1C(=O)O[C@H](c3ccccc3)[C@H](c3ccccc3)N1[C@@H]2c1ccccc1OCCO | -0.77 (inactive) | 0.0299 | 6.57 (inactive) | 0.793 (inactive) | 1.18 (inactive) | 0.269 (inactive) | -0.309 | 1.9 (inactive) | 1.37 (inactive) | 0.198 |
| COC(=O)[C@@]1(Cc2ccc(OC)cc2)[C@H]2c3cc(C(=O)N4CCCC4)n(CCc4c[nH]c5ccc(OC)cc45)c3C[C@H]2CN1C(=O)c1ccccc1 | -1.61 (inactive) | 0.894 | 4.25 (inactive) | 0.71 (inactive) | 1.42 (inactive) | 1.57 (inactive) | 0.0592 | 0.547 (inactive) | 1.14 (inactive) | 1.38 |
| CCCC[C@@H](O)C1=C(COC)C[C@H]2C(=O)N(Cc3ccccc3)C(=O)[C@H]2[C@H]1CO | 0.878 (inactive) | -0.103 | 1.83 (inactive) | -0.384 (inactive) | -0.157 (inactive) | 0.133 (inactive) | 0.304 | -0.725 (inactive) | 0.282 (inactive) | 0.373 |
| CC(C)NC(=O)[C@@]1(c2ccc([N+](=O)[O-])cc2)CC(=O)N(C2CCCCC2)[C@@H]1c1ccc(CO)cc1 | 1.1 (inactive) | -0.154 | 0.66 (inactive) | 0.168 (inactive) | 0.18 (inactive) | -0.0376 (inactive) | -0.391 | 0.0357 (inactive) | 0.164 (inactive) | -0.229 |
| COc1cc(NN2C(C(O)c3cc(OC)c(OC)c(OC)c3)C=CC3C(=O)N(C)C(=O)C32)cc(OC)c1OC (stereo not given) | -1.12 (inactive) | 0.179 | 0.367 (inactive) | 0.0378 (inactive) | 0.508 (inactive) | 0.853 (inactive) | -0.402 | -1.81 (inactive) | -2.26 (inactive) | -2.51 |
| COC(=O)[C@@]1(Cc2ccccc2)[C@H]2c3cc(C(=O)N(C)C)n(Cc4ccc(C)o4)c3C[C@H]2CN1C(=O)c1ccccc1 | -1.91 (inactive) | 1.25 | 2.55 (inactive) | -0.381 (inactive) | 0.541 (inactive) | -1.54 (inactive) | 1.97 | -3.27 (inactive) | -2.44 (inactive) | -4.77 |
| [N-]=[N+]=Nc1ccccc1C[C@@]1(C(N)=O)N=C(c2ccc(OCCCO)cc2)O[C@@H]1c1ccccc1N=[N+]=[N-] | 0.587 (inactive) | 0.0211 | 30.4 (active) | 25.3 (active) | 2.63 (inactive) | 1.35 (inactive) | 2.05 | -0.0581 (inactive) | -1.11 (inactive) | -1.55 |
| Cc1ccc(C(C)CC(O)C2C=CC3C(=O)N(c4ccccc4)C(=O)C3N2Nc2ccccc2)o1 (stereo not given) | -1.13 (inactive) | 0.738 | 4.07 (inactive) | 1 (inactive) | -0.0498 (inactive) | -0.374 (inactive) | 2.07 | -3.07 (inactive) | -5.71 (inactive) | -4.91 |
| CC(C)N1C(=O)C[C@@](C(=O)O)(c2ccc([N+](=O)[O-])cc2)[C@H]1c1ccc(CO)cc1 | 1.47 (inactive) | 0.188 | 3.45 (inactive) | 0.654 (inactive) | 0.415 (inactive) | 0.159 (inactive) | 0.126 | -2.39 (inactive) | 0.251 (inactive) | 1.02 |
| COC(=O)C1=CC(CCCO)=CC(c2cccs2)N(Cc2cccc(OC(F)(F)F)c2)C=C1C(=O)OC (stereo not given) | -0.504 (inactive) | -0.126 | 4.92 (inactive) | 1.34 (inactive) | 0.87 (inactive) | 0.842 (inactive) | -0.344 | -0.244 (inactive) | -0.436 (inactive) | -0.0441 |
| [N-]=[N+]=Nc1ccccc1[C@H]1OC(c2ccc(OCCCO)cc2)=N[C@@]1(Cc1ccccc1)C(=O)NCCN1CCOCC1 | 0.378 (inactive) | 0.31 | 33.5 (active) | 30.9 (active) | 2.73 (inactive) | 8.84 (active) | 0.138 | -1 (inactive) | 0.585 (inactive) | 1.57 |
| CCCCN1CC=CC23O[C@@H]4/C=C\CCCOC(=O)C4[C@H]2C(=O)N(CCO)[C@@H]3C1=O (stereo not given in full) | 1.18 (inactive) | -0.297 | 0.978 (inactive) | 1.05 (inactive) | 0.504 (inactive) | 0.628 (inactive) | -0.246 | 1.28 (inactive) | 0.314 (inactive) | 1.5 |
| C=CCNC(=O)[C@@H]1[C@H]2C(=O)O[C@H](c3ccccc3)[C@H](c3ccccc3)N2[C@H](c2ccc(OCCO)cc2)[C@@]12C(=O)N(C(=O)OCCOC)c1ccc(C#Cc3ccc(OC)cc3)cc12 | -0.0604 (inactive) | 0.302 | 3.58 (inactive) | 1.28 (inactive) | 0.0207 (inactive) | 0.776 (inactive) | -0.492 | 1.78 (inactive) | 0.437 (inactive) | 0.986 |
| O=C(NCc1ccc(F)cc1)[C@H]1C[C@H]2C(=O)NCC(=O)N2[C@H]1c1ccc(O)cc1 | 0.357 (inactive) | 0.239 | 1.11 (inactive) | 0.285 (inactive) | -2.04 (inactive) | 0.4 (inactive) | -0.337 | 0.992 (inactive) | 0.558 (inactive) | 0.693 |
| O=C1O[C@@H](c2ccccc2)[C@@H](c2ccccc2)N2[C@@H](c3ccc(OCCO)cc3)[C@]3(C(=O)Nc4ccc(C#CC5=CCCCC5)cc43)[C@@H](C(=O)NC[C@H](O)c3ccccc3)[C@H]12 | -0.836 (inactive) | 1.38 | 1.96 (inactive) | 0.982 (inactive) | -0.607 (inactive) | 0.381 (inactive) | -0.164 | 1.61 (inactive) | 0.433 (inactive) | 0.469 |
